In PubChem BioAssay (EPA / NIEHS):
Inconclusive results are not listed. The source made the active and inactive calls. How the source made its calls: active means hit-call score of the fitted dose curve at least 0.9, where 1 is the maximum; inconclusive means response in the unintended direction; inactive means score below 0.9.

What follows are compounds tested against Steroid hormone receptor ERR1 (Homo sapiens) (UniProt P11474) (assay: ATG_ERRa_TRANS: Attagene TRANS-FACTORIAL HepG2 Assay for human Estrogen-Related Receptor alpha (ERRa) (AID 2282971)). Details: HepG2 Attagene TRANS reporter, ERRa transactivation.
Steroid hormone receptor ERR1 (Homo sapiens), sequence (P11474 whole entry, looked up): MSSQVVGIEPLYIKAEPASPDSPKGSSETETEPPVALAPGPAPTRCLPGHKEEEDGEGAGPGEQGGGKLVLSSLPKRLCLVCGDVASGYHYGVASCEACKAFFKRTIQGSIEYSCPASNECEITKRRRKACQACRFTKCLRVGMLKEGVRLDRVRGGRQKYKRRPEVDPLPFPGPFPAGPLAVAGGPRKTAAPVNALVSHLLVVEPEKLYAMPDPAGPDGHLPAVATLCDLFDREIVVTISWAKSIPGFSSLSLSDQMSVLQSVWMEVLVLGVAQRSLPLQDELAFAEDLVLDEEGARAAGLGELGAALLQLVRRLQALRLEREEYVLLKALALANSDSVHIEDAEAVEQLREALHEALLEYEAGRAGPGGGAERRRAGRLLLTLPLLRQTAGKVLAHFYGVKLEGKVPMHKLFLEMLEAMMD
Procedure: ATG_TRANS is a cell-based, multiplexed-readout assay that uses HepG2, a human liver cell line, with measurements taken at 24 hours after chemical dosing in a 24-well plate.ATG_ERRa_TRANS is one of 30 assay component(s) measured or calculated from the ATG_TRANS assay. It is designed to make measurements of mRNA induction, a form of inducible reporter, as detected with fluorescence intensity signals by Reverse transcription polymerase chain reaction (RT-PCR) and Capillary electrophoresis technology.Data from the assay component ATG_ERRa_TRANS was analyzed into 1 assay endpoint. This assay endpoint, ATG_ERRa_TRANS, was analyzed in the positive analysis fitting direction relative to DMSO as the negative control and baseline of activity. Using a type of inducible reporter, measures of mRNA for gain-of-signal activity can be used to understand the reporter gene at the transcription factor-level as they relate to the gene ESRRA. Furthermore, this assay endpoint can be referred to as a primary readout, because this assay has produced multiple assay endpoints where this one serves a reporter gene function. To generalize the intended target to other relatable targets, this assay endpoint is annotated to the nuclear receptor intended target family, where the subfamily is steroidal.
Human liver HepG2 cells are transiently transfected with multiple reporter transcription units (MRTUs) in 6-well plates using FuGene 6 reagent (Roche; 3 ml FuGene/1 mg DNA). The MRTU constructs are regulated by a cis-regulating element (promoter). […] A major difference between the CIS and TRANS system is that in CIS activities of endogenous TFs are measured, whereas the TRANS assay evaluates changes in activities of exogenous, chimeric NR-Gal4 proteins. […] At the end of 24 hour incubation, total RNA was isolated using TriZol reagent (Invitrogen). The isolated RNA is then reverse-transcribed using oligo(dT) primer and Mo-MLV reverse transcriptase (Invitrogen) with DNAse I (Ambion) treatment for 30 min. The one-tenth of the produced cDNA was amplified by PCR using Taq DNA polymerase (Invitrogen) and two reporter sequence-specific primers. The PCR products were fluorescently labeled by primer extension with 6-arboxyfluorescein (6-FAM) 5'-labeled reporter sequence-specific primer (2 min at 95 C, 20 s at 68 C and 10 min at 72 C) and these products were digested with 5U of HpaI (New England Biolabs) for 2h at 37 C. The fragments were purified using Qiaquick PCR columns (Qiagen), analyzed on an ABI 3130xL genetic analyzer (Applied Biosystems) with peak positions identified by using a set of X-rhodamine (ROX)-labeled MapMarker1000 molecular weight standards (BioVentures). The raw capillary electrophoresis data was processed using Attagraph software (Attagene).

Row | SMILES | outcome
1 | CCCCOC(=O)c1ccccc1C(=O)OCCCC | inactive
2 | CCCCNC(=O)OCC#CI | inactive
3 | N#Cc1cc(Br)c(O)c(Br)c1 | inactive
4 | CNC(=O)ON=CC(C)(C)SC | inactive
5 | CCc1nn(C)c(C(=O)NCc2ccc(C(C)(C)C)cc2)c1Cl | inactive
6 | OC(c1ccc(Cl)cc1)(c1cncnc1)c1ccccc1Cl (centres undefined) | inactive
7 | CCNc1nc(Cl)nc(NCC)n1 | inactive
8 | COC(=O)N(OC)c1ccccc1COc1ccn(-c2ccc(Cl)cc2)n1 | inactive
9 | COC(=O)C=C(C)OP(=O)(OC)OC | inactive
10 | CON(C)C(=O)Nc1ccc(Cl)c(Cl)c1 | inactive
11 | COC(=O)c1ccccc1C(=O)OC | inactive
12 | CC(C)C1(C)N=C(c2nc3ccccc3cc2C(=O)O)NC1=O (centres undefined) | inactive
13 | CC(C)(C)c1ccc(CSc2cnn(C(C)(C)C)c(=O)c2Cl)cc1 | inactive
14 | N#Cc1nn(-c2c(Cl)cc(C(F)(F)F)cc2Cl)c(N)c1S(=O)C(F)(F)F (centres undefined) | inactive
15 | CO/C=C(/C(=O)OC)c1ccccc1Oc1cc(Oc2ccccc2C#N)ncn1 | inactive
16 | COc1ccc(C(c2ccc(OC)cc2)C(Cl)(Cl)Cl)cc1 | inactive
17 | C=CCC1=C(C)C(OC(=O)C2C(C=C(C)C)C2(C)C)CC1=O (centres undefined) | inactive
18 | COc1nc(NC(C)C)nc(NC(C)C)n1 | inactive
19 | O=C(Nc1ccccc1)Nc1ccnc(Cl)c1 | inactive
20 | CCNc1nc(Cl)nc(NC(C)C)n1 | inactive
21 | COc1cnc(OC)n2nc(NS(=O)(=O)c3c(OCC(F)F)cccc3C(F)(F)F)nc12 | inactive
22 | COP(=S)(OC)Oc1nc(Cl)c(Cl)cc1Cl | inactive
23 | CC1COC(Cn2cncn2)(c2ccc(Oc3ccc(Cl)cc3)cc2Cl)O1 (centres undefined) | inactive
24 | C=CCC1=C(C)[C@@H](OC(=O)[C@@H]2[C@@H](C=C(C)C)C2(C)C)CC1=O | inactive
25 | CCCN(CCC)c1c([N+](=O)[O-])cc(S(N)(=O)=O)cc1[N+](=O)[O-] | inactive
26 | COC(=O)C(C)Oc1ccc(Oc2ccc(Cl)cc2Cl)cc1 (centres undefined) | inactive
27 | COc1nc(C)nc(NC(=O)NS(=O)(=O)c2ccccc2CCC(F)(F)F)n1 | inactive
28 | CC1=C(C(=O)Nc2ccccc2)SCCO1 | inactive
29 | N#CC(CCc1ccc(Cl)cc1)(Cn1cncn1)c1ccccc1 (centres undefined) | inactive
